Results: PubChem BioAssay (NCATS)
Inconclusive results are not listed. Activity calls are given as the source filed them. The call rests on the fitted dose curve; in most records, active means well fitted inhibition curve with a large enough effect; inconclusive means small, poorly fitted or top-dose-only effect; inactive means flat fitted curve, though single readings scatter.

Assays:
[1] = qHTS profiling for inhibitors of Plasmodium falciparum proliferation (AID 504749);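 on activity, negative = inhibition: 0% = DMSO vehicle and full inhibition = artemisinin control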; on all read-outs here: nearly all actives have a fitted effect of over 60% in size; conditions: P. falciparum in erythrocytes, SYBR Green DNA, 72 h; for activity, negative = inhibition: at 28.7 µM (top of the series)
Procedure, shortened: (§1)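 Three-day growth assay of blood-stage parasites in erythrocytes (0.3% parasitemia, 2.5% hematocrit) at 37 C, 5% CO2, quantified by SYBR Green DNA staining after overnight detergent lysis.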

[2] = tested on: 3D7; assay: as above; conditions: P. falciparum in erythrocytes, SYBR Green DNA, 72 h; series mostly up to 28.7 µM
Procedure, shortened: as §1

[3] = tested on: 7G8; assay: as above; conditions: P. falciparum in erythrocytes, SYBR Green DNA, 72 h; series mostly up to 28.7 µM
Procedure, shortened: as §1

[4] = tested on: AA1029; assay: as above; conditions: P. falciparum in erythrocytes, SYBR Green DNA, 72 h; series mostly up to 28.7 µM
Procedure, shortened: as §1

[5] = tested on: AS120; assay: as above; conditions: P. falciparum in erythrocytes, SYBR Green DNA, 72 h; series mostly up to 28.7 µM
Procedure, shortened: as §1

[6] = tested on: ATS189; assay: as above; conditions: P. falciparum in erythrocytes, SYBR Green DNA, 72 h; series mostly up to 28.7 µM
Procedure, shortened: as §1

[7] = tested on: ATS95; assay: as above; conditions: P. falciparum in erythrocytes, SYBR Green DNA, 72 h; series mostly up to 28.7 µM
Procedure, shortened: as §1

[8] = tested on: C2A; assay: as above; conditions: P. falciparum in erythrocytes, SYBR Green DNA, 72 h; series mostly up to 28.7 µM
Procedure, shortened: as §1

[9] = tested on: CP185; assay: as above; conditions: P. falciparum in erythrocytes, SYBR Green DNA, 72 h; series mostly up to 28.7 µM
Procedure, shortened: as §1

[10] = tested on: CP191; assay: as above; conditions: P. falciparum in erythrocytes, SYBR Green DNA, 72 h; series mostly up to 28.7 µM
Procedure, shortened: as §1

[11] = tested on: CP192; assay: as above; conditions: P. falciparum in erythrocytes, SYBR Green DNA, 72 h; series mostly up to 28.7 µM
Procedure, shortened: as §1

[12] = tested on: CP194; assay: as above; conditions: P. falciparum in erythrocytes, SYBR Green DNA, 72 h; series mostly up to 28.7 µM
Procedure, shortened: as §1

[13] = tested on: CP201; assay: as above; conditions: P. falciparum in erythrocytes, SYBR Green DNA, 72 h; series mostly up to 28.7 µM
Procedure, shortened: as §1

[14] = tested on: CP211; assay: as above; conditions: P. falciparum in erythrocytes, SYBR Green DNA, 72 h; series mostly up to 28.7 µM
Procedure, shortened: as §1

[15] = tested on: CP215; assay: as above; conditions: P. falciparum in erythrocytes, SYBR Green DNA, 72 h; series mostly up to 28.7 µM
Procedure, shortened: as §1

[16] = tested on: CP217; assay: as above; conditions: P. falciparum in erythrocytes, SYBR Green DNA, 72 h; series mostly up to 28.7 µM
Procedure, shortened: as §1

[17] = tested on: CP237; assay: as above; conditions: P. falciparum in erythrocytes, SYBR Green DNA, 72 h; series mostly up to 28.7 µM
Procedure, shortened: as §1

[18] = tested on: CP238; assay: as above; conditions: P. falciparum in erythrocytes, SYBR Green DNA, 72 h; series mostly up to 28.7 µM
Procedure, shortened: as §1

[19] = tested on: CP247; assay: as above; conditions: P. falciparum in erythrocytes, SYBR Green DNA, 72 h; series mostly up to 28.7 µM
Procedure, shortened: as §1

[20] = tested on: CP203; assay: as above; conditions: P. falciparum in erythrocytes, SYBR Green DNA, 72 h; series mostly up to 28.7 µM
Procedure, shortened: as §1
Potency means the concentration at half of the fitted maximal effect.

Nc1c(N=Nc2ccc(-c3ccc(N=Nc4cc(S(=O)(=O)O)c5ccccc5c4N)cc3)cc2)cc(S(=O)(=O)O)c2ccccc12
inactive: activity, negative = inhibition ([1]; parasite line A) 6.43% | activity, negative = inhibition ([1]; parasite line B) -3.17% | Potency [2] | Potency [3] | Potency [4] | Potency [5] | Potency [6] | Potency [7] | Potency [8] | Potency [9] | Potency [10] | Potency [11] | Potency [12] | Potency [13] | Potency [14] | Potency [15] | Potency [16] | Potency [17] | Potency [18] | Potency [19]

Cc1c(C)c2c(c(C)c1O)CC[C@@](C)(CCC[C@H](C)CCC[C@H](C)CCCC(C)C)O2
inactive: activity, negative = inhibition ([1]; parasite line A) -10.2% | activity, negative = inhibition ([1]; parasite line B) -2.69% | Potency [2] | Potency [3] | Potency [4] | Potency [5] | Potency [6] | Potency [7] | Potency [8] | Potency [9] | Potency [10] | Potency [11] | Potency [12] | Potency [13] | Potency [14] | Potency [15] | Potency [16] | Potency [17] | Potency [18] | Potency [19]

CC(Cc1ccc(O)c(O)c1)C(C)Cc1ccc(O)c(O)c1 (configuration not stated)
inactive: activity, negative = inhibition ([1]; parasite line A) 6.89% | activity, negative = inhibition ([1]; parasite line B) -26.4% | Potency [2] | Potency [4] | Potency [6] | Potency [7] | Potency [8] | Potency [9] | Potency [10] | Potency [11] | Potency [12] | Potency [13] | Potency [14] | Potency [16] | Potency [18] | Potency [19]
active: Potency [3] 8.91 µM

CCOC(=O)C1=CC2(CC)CCCN3CCc4c(n1c1ccccc41)C32 (configuration not stated)
active: Potency ([1]; parasite line A) 11.2 µM | Potency ([1]; parasite line B) 7.94 µM | Potency [2] 8.91 µM | Potency [3] 5.62 µM | Potency [4] 11.2 µM | Potency [5] 11.2 µM | Potency [6] 8.91 µM | Potency [7] 11.2 µM | Potency [8] 10 µM | Potency [9] 8.91 µM | Potency [10] 8.91 µM | Potency [16] 11.2 µM | Potency [18] 8.91 µM

Oc1cc(O)c2c(c1)OC(c1ccc(O)c(O)c1)C(O)C2 (configuration not stated)
inactive: activity, negative = inhibition ([1]; parasite line A) -12.6% | activity, negative = inhibition ([1]; parasite line B) -13.8% | Potency [2] | Potency [3] | Potency [4] | Potency [5] | Potency [6] | Potency [7] | Potency [8] | Potency [9] | Potency [10] | Potency [11] | Potency [12] | Potency [13] | Potency [14] | Potency [15] | Potency [16] | Potency [17] | Potency [18] | Potency [19]

C=CCSSSCC=C
inactive: activity, negative = inhibition ([1]; parasite line A) 1.87% | activity, negative = inhibition ([1]; parasite line B) 3.6% | Potency [2] | Potency [3] | Potency [4] | Potency [5] | Potency [6] | Potency [7] | Potency [8] | Potency [9] | Potency [10] | Potency [11] | Potency [12] | Potency [13] | Potency [14] | Potency [15] | Potency [16] | Potency [17] | Potency [18] | Potency [19]

CCCCCC(CC)COC(=O)CC(C(=O)OCC(CC)CCCC)S(=O)(=O)O (configuration not stated)
inactive: activity, negative = inhibition ([1]; parasite line A) 7.28% | activity, negative = inhibition ([1]; parasite line B) 3.54% | Potency [2] | Potency [3] | Potency [4] | Potency [5] | Potency [6] | Potency [7] | Potency [8] | Potency [9] | Potency [10] | Potency [16] | Potency [17] | Potency [18]
active: Potency [19] 11.2 µM

O=C(O)CN(CCN(CC(=O)O)CC(=O)O)CC(=O)O
inactive: activity, negative = inhibition ([1]; parasite line A) -1.94% | activity, negative = inhibition ([1]; parasite line B) 14.3% | Potency [2] | Potency [3] | Potency [4] | Potency [5] | Potency [6] | Potency [7] | Potency [8] | Potency [9] | Potency [10] | Potency [11] | Potency [12] | Potency [13] | Potency [14] | Potency [16] | Potency [17] | Potency [18] | Potency [19]

CCOC(=O)C1=C(C)NC(C)=C(C(=O)OCC)C1c1ccccc1C=CC(=O)OC(C)(C)C
inactive: Potency [8]
active: Potency ([1]; parasite line A) 11.2 µM | Potency [2] 11.2 µM | Potency [3] 7.94 µM | Potency [4] 8.91 µM | Potency [5] 8.91 µM | Potency [7] 10 µM | Potency [9] 11.2 µM | Potency [10] 8.91 µM | Potency [11] 12 µM | Potency [12] 15.1 µM | Potency [20] 19 µM | Potency [14] 15.1 µM | Potency [15] 16.9 µM | Potency [16] 10 µM | Potency [17] 8.91 µM | Potency [18] 10 µM

CCCCCCOc1ccc(C(=N)N(CCCC)CCCC)c2ccccc12
active: Potency ([1]; parasite line A) 7.08 µM | Potency [2] 5.01 µM | Potency [3] 4.47 µM | Potency [6] 10 µM | Potency [8] 11.2 µM | Potency [9] 10 µM | Potency [10] 4.47 µM | Potency [11] 19 µM | Potency [13] 16.9 µM | Potency [16] 7.94 µM | Potency [17] 11.2 µM | Potency [19] 10 µM

Clc1cc(Cl)c(OCC#CI)cc1Cl
inactive: Potency [11]
active: Potency ([1]; parasite line A) 11.2 µM | Potency ([1]; parasite line B) 11.2 µM | Potency [2] 11.2 µM | Potency [3] 11.2 µM | Potency [4] 12.6 µM | Potency [8] 8.91 µM | Potency [19] 7.08 µM

CN(C)CCCN1c2ccccc2C(C)(C)c2ccccc21
inactive: activity, negative = inhibition ([1]; parasite line A) -5.82% | activity, negative = inhibition ([1]; parasite line B) -11.4% | Potency [2] | Potency [8] | Potency [9] | Potency [11] | Potency [13] | Potency [14] | Potency [15] | Potency [16]
active: Potency [7] 8.91 µM
